According to PubChem BioAssay AID1347087 (National Center for Advancing Translational Sciences (NCATS), 2019):
Records with an inconclusive call do not appear. Active and inactive are the calls of the source. Calls come from the whole dose curve.

Test: qHTS for Inhibitors of the Functional Ribonucleoprotein Complex (vRNP) of Lassa (LASV) Arenavirus: LASV Confirmatory Screen - GLuc reporter signal
Details: LASV minigenome vRNP, Gaussia luciferase reporter; series mostly up to 53.9 µM

SMILES | Potency
CC1OC(=O)[C@@H](C(C)C)NC(=O)C(C(C)C)OC(=O)[C@H](C(C)C)NC(=O)C(C)OC(=O)[C@@H](C(C)C)NC(=O)C(C(C)C)OC(=O)[C@H](C(C)C)NC(=O)C(C)OC(=O)[C@@H](C(C)C)NC(=O)C(C(C)C)OC(=O)[C@H](C(C)C)NC1=O (stereo not given in full) | 0.153 µM (active)
Cc1ncc([N+](=O)[O-])n1CC(C)O (stereo not given) | inactive
Clc1nccc2c1ccc1ccccc12 | inactive
CNCCCC1c2ccccc2C=Cc2ccccc21 | 30.6 µM (active)
CCCCC/C(C=O)=C\c1ccccc1 | inactive
CCC[C@H](N[C@@H](C)C(=O)N1[C@@H]2CCCC[C@H]2C[C@H]1C(=O)O)C(=O)OCC | inactive
CCCCCN=C(N)N/N=C/c1c[nH]c2ccc(OC)cc12 | 8.63 µM (active)
COC(=O)c1nc(Cl)c(Cl)nc1N | 4.85 µM (active)
N#CC(=C(\N)Sc1ccccc1N)/C(C#N)=C(/N)Sc1ccccc1N | 0.0685 µM (active)
CC12C(=O)OC(=O)C1(C)C1CCC2O1 (stereo not given) | 9.68 µM (active)
